Data from PubChem BioAssay AID652126 (The Scripps Research Institute Molecular Screening Center, 2013).
Among all 370,000 compounds or so, about 3,700 (1%) were called active. What follows is part of a selection rich in actives, with near analogues and random picks from the rest. Unmarked numbers belong to inactive results.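 How the source made its calls: active means activation above the mean over all tested compounds plus 3 SD (cut at about 0.9% in these data); inactive means the rest.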

tested on: Nuclear hormone receptor DAF-12 (Strongyloides stercoralis); assay: ssDAF-12 driven luciferase reporter activation – cell-based, luminescence, HEK293, GRIP1 co-expression, lit1-tk-luc, primary screen (AID 652126); conditions: HEK293 ssDAF-12/GRIP1 lit1-tk-luc reporter, at 6.8 µM, stronger effect = higher value, % of 3 µM dafachronic acid response;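 further: 0% = DMSO-only wells and 100% = 3 µM delta7-dafachronic acid wells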

In order of falling activation:
1. COc1ccc(C2c3[nH]c4ccccc4c3CCN2CCCn2cccn2)cc1C (configuration not stated)  0.43%
2. O=C(C1CCN(C2CCN(Cc3ccc4cc(F)ccc4n3)CC2)CC1)N1CCCC1  0.06%
3. Cc1ccc(C(=O)N/N=C/c2sc(=O)n(Cc3cccc(C(=O)O)c3)c2Cl)cc1  0.05%
4. O=C(CSc1nnc(-c2ccccn2)n1-c1ccccc1)Nc1ccc2cn[nH]c2c1  -0.07%
5. FC(F)(F)c1ccccc1Cc1c(-c2ccccc2)nc2c3ccccc3ccn12  -0.19%
6. Cc1cccc(C2c3[nH]c4ccccc4c3CCN2C(=O)c2cc(-c3cccn3C)n[nH]2)n1 (configuration not stated)  -0.27%
7. O=C(C1CCN(C2CCN(Cc3cccc4c3OCO4)CC2)CC1)N1CCOCC1  -0.29%
8. Cc1cc(Br)cn2c(Cc3ccccc3C(F)(F)F)c(C3CCCCC3)nc12  -0.29%
9. Cc1ccc(OCc2nnc(SC3CCc4ccccc4C3=O)n2C)cc1 (configuration not stated)  -0.36%
10. C/C=C/C(=O)OCc1csc(CC(=O)Nc2ccccc2C)n1  -0.39%
11. COc1ccc2c(C(C)c3ccc(N)cc3)cn(C)c2c1 (configuration not stated)  -0.41%
12. COC(=O)[C@]12C[C@H](CC(=O)N3CCOCC3)C(=O)N(Cc3ccc(Cl)cc3Cl)C1=C[C@H](C(C)C)O[C@@H]2C1CC1  -0.42%
13. CC(C)(C)N(CC#CCC(O)(c1ccccc1)C1CCCC1)CCO (configuration not stated)  -0.45%
14. O=C(CSc1nc2ccccc2n1Cc1ccccc1Cl)N/N=C\c1c[nH]c2ccccc12  -0.54%
15. Cc1ccc(C2=CCN(C)C(=O)N2c2ccc(Cl)cc2)cc1  -0.59%
16. O=S1(=O)c2c(cccc2N2CC[C@H](O)C2)O[C@@H]2CCN1C2  -0.61%
17. CCC(NC(=O)c1cc(COc2ccc(F)c(F)c2)on1)c1ccncc1 (configuration not stated)  -0.62%
18. CC(=O)Nc1ccc(S(=O)(=O)NC(C)C(=O)OCC(=O)NC2CCCC2)cc1 (configuration not stated)  -0.65%
19. CC(C)(C)c1ccc(CSc2nnc(-c3cccs3)o2)cc1  -0.67%
20. CC(CCN1CCC(C(O)(c2ccccc2)c2ccccc2)CC1)Oc1ccc(C(F)(F)F)cc1 (configuration not stated)  -0.69%
21. COc1ccc(N2CCN(CCNS(=O)(=O)c3ccc(C(C)(C)C)cc3)CC2)cc1  -0.72%
22. Cc1ccccc1NC(=O)Cn1nnc(-c2ccccc2F)n1  -0.75%
23. CC(C)(COC(=O)Nc1ccccc1)COC(=O)Nc1ccccc1  -0.77%
24. CN(Cc1ccccc1)C(=O)COC(=O)/C=C/c1ccc2c(c1)OCO2  -0.82%
25. COc1cccc(/C=C/C(=O)Nc2ccc3c(c2)OCCO3)c1  -0.84%
26. C=CCN1C(=O)[C@@H](CC(=O)N2CCN(C(=O)c3ccco3)CC2)[C@]2(C(=O)OC)CCCCC=C12  -0.85%
27. CCOC(=O)c1nn(-c2cccc(C)c2)cc1C(=O)c1ccccc1  -0.86%
28. CCN(Cc1ccccc1)C(=O)CSc1nc(C)cc2c1C(=O)OC2  -0.86%
29. c1csc(-c2nnc(SCc3nc4ccccc4[nH]3)o2)c1  -0.86%
30. COC(=O)C1CN(CCc2ccccc2)CCS(=O)(=O)N1Cc1ccc(F)cc1 (configuration not stated)  -0.95%
31. Cc1ccc(C(=O)N(Cc2ccccn2)CC2CCCO2)cc1 (configuration not stated)  -0.96%
32. O=S1(=O)c2ccc(Br)cc2OC[C@H](Cc2ccccc2)N1Cc1cn(Cc2ccccc2)nn1  -1%
33. C#CCNC(=O)C[C@H]1C[C@@]2(C(=O)OC)C(=C[C@H](C(C)C)O[C@@H]2C2CC2)N(Cc2ccco2)C1=O  -1.02%
34. Cc1ccc(Cn2cc(CN3[C@@H](C)COc4cc(Br)ccc4S3(=O)=O)nn2)cc1  -1.02%
35. O=C(Cn1cnc([N+](=O)[O-])n1)NCCc1ccccc1  -1.02%
36. C=CCN1C(=O)[C@@H](CC(=O)NCCCCc2ccccc2)[C@]2(C(=O)OCC)CCCCC/C=C/12  -1.06%
37. COC(=O)[C@]12C[C@H](CC(=O)N3CCN(C(=O)C4CC4)CC3)C(=O)N(CCC3=CCCCC3)C1=C[C@H](C(C)C)O[C@@H]2C1CC1  -1.07%
38. C=C(C)C#CC(Cc1ccccc1)NCC1CC1 (configuration not stated)  -1.12%
39. COc1ccc(CCNC(=O)CSc2nc3c([nH]2)c(=O)n(C)c(=O)n3C)cc1  -1.12%
40. Cc1ccc(/C=C2\CCn3c2nc2cc(C(=O)O)ccc2c3=O)c(C)c1  -1.16%
41. O=C(O)CC(Cc1ccccc1)C(=O)Nc1ccc([N+](=O)[O-])cc1 (configuration not stated)  -1.24%
42. C[C@@H](NC(=O)c1ccccc1OCC(=O)Nc1ccc(I)cc1)C(=O)N(C)Cc1ccccc1  -1.27%
43. COC(CNC(=O)[C@H](Cc1ccccc1)NC1(C(=O)NC2CCCCC2)CCCCC1)OC  -1.29%
44. Cc1cc(C)n2ncc(C(=O)Nc3ccc4c(c3)OCCO4)c2n1  -1.35%
45. Cc1c(NC(=O)C(=O)N/N=C/c2cccs2)c(=O)n(-c2ccccc2)n1C  -1.41%
46. CCOC(=O)CSc1ncc(-c2cccc(Cl)c2)cn1  -1.41%
47. COc1ccc(S[C@]2(C(=O)N(C)C)CC(=O)N(c3ccc(OC)cc3)[C@@H]2c2ccc(OC)cc2)cc1  -1.42%
48. Cc1ccc(NC(=O)N2CCC(O)(c3cccnc3)CC2)cc1  -1.43%
49. O=C(CSc1nc2ccccc2n1Cc1ccccc1)NNC(=S)Nc1ccccc1  -1.45%
50. Nn1c(SCC(=O)Nc2cccc3ccccc23)nnc1-c1cc(-c2ccc(F)cc2)n[nH]1  -1.45%
51. CC(=O)c1cc(-c2ccc3ccccc3c2)c(=O)n2c1CCC2  -1.47%
52. O=C(Nc1ccccc1)O/N=C1/CCCc2occc21  -1.48%
53. COc1ccc(Cl)cc1NC(=O)C(C)N1CCc2ccccc21 (configuration not stated)  -1.48%
54. COC(=O)C[C@H]1CC[C@H]2[C@H](COc3ccc(NC(=O)C4CC4)cc3C(=O)N2C)O1  -1.49%
55. O=S(=O)(c1ccccc1)N1CCC(c2nc3ccccc3o2)CC1  -1.57%
56. CCOC(=O)CC1(NC(=O)c2cc(COc3cncc(Cl)c3)on2)CCCCC1  -1.57%
57. Cc1cc(OC(=O)c2ccccc2Cl)ccc1N1C(=O)CCC1=O  -1.58%
58. COc1cccc(C(O)Cc2nc3ccccc3n2C)c1OC (configuration not stated)  -1.62%
59. CCn1c(=O)n2n(c1=O)[C@@]1(C=C3CCCC[C@H]32)N=C(NC(=O)c2ccccc2)N(Cc2ccccc2)[C@H]1Cc1ccccc1  -1.66%
60. COc1ccc(N(CC(=O)N/N=C/c2cccs2)S(=O)(=O)c2ccc(OC)c(OC)c2)cc1  -1.66%
61. COC(=O)CC1CCc2cc(C)cc(C(CC(C)C)NC(=O)[C@H](CC(C)C)NC(=O)OCc3ccccc3)c2O1 (some centres not stated)  -1.68%
62. COc1cccc(CSc2nnc(-c3cccnc3)n2Cc2ccccc2)c1  -1.73%
63. Cc1cccc(-n2cnc(C(=O)NNC(=S)Nc3ccccc3)c2)n1  -1.77%
64. COc1cccc(N2CCN(CC(=O)N(C)Cc3ccc(F)cc3)CC2)c1  -1.79%
65. COc1cccc(CNC(=O)CNS(=O)(=O)c2ccc3nc(C)sc3c2)c1OC  -1.81%
66. O=C(Nc1ccc(Cl)cc1)Nc1ccc(Oc2cccnc2)nc1  -1.82%
67. COC(=O)[C@H](C(C)C)N1CCc2nnn(Cc3ccc(C)cc3)c2-c2ccccc2S1(=O)=O  -1.89%
68. CC(=O)OC12CCCN(C1)/C(=C/c1ccncc1)C2 (configuration not stated)  -1.9%
69. COC(=O)[C@@]12CCCCC=C1N(CCc1ccc(Cl)cc1)C(=O)[C@H]2CC(=O)NCc1ccc(OC)c(OC)c1  -1.91%
70. Cc1ccccc1CS(=O)(=O)Cc1ccc(C(=O)Nc2ccc(Cl)cc2)o1  -2.4%

Cc1cccc(C(=O)N2CCc3c([nH]c4ccccc34)C2CC(C)C)n1 (configuration not stated) was tested, and the activation was 1.53% (active).
Cc1ccc(NC(=O)Nc2cccnc2)cc1 was tested, and the activation was 1.08% (active).
In the case of CN(CC#CCC(c1ccccc1)c1ccccc1)C(C)(C)C, the activation is reported as 1.07% (active).
For Cc1cccc(/C(N)=N/OC(=O)c2ccccc2Cl)c1, the activation was 1.96% (active).
N/C(=N\OC(=O)Nc1ccccc1)c1ccno1 was tested, and the activation was 5.22% (active).
In the case of O=C(Nc1ccn(Cc2ccccc2)n1)c1n[nH]c([N+](=O)[O-])c1Cl, the activation is reported as 1.07% (active).
In the case of C/C(=C\c1ccco1)CN1CCC(N2CCC(C(=O)N3CCOCC3)CC2)CC1, the activation is reported as 1.16% (active).
With Cc1ccc2cc(/C=N/Nc3ccc(C(=O)O)cc3)c(Cl)nc2c1 the activation was 0.95% (active).
In the case of Cc1cc(C)nc(Nc2n[nH]c(-c3ccccc3N)n2)n1, the activation is reported as 1.05% (active).
COc1ccc2c(c1)c(C(=O)N/N=C/c1cccs1)c(C)n2C was tested, and the activation was 1.69% (active).
For Cc1cc(OCc2cc(C(=O)NCc3cc(C(C)C)no3)no2)cc(C)c1Cl, the activation was 1.55% (active).
In the case of Cc1ccc(OCc2nc3ccccc3n2C)cc1, the activation is reported as 0.93% (active).
Cc1cc(N=Nc2ccc3ccccc3c2)ccc1O was tested, and the activation was 1.92% (active).
In the case of CCOC(=O)CSc1nc(C)cc2c1C(=O)OC2, the activation is reported as 1.04% (active).
For Cc1cccc(NC(=O)/C=C/c2ccc3c(c2)OCO3)n1, the activation was 1.53% (active).
With Cc1ccc(NC(=O)Cc2nc(COC(=O)C(C)NS(=O)(=O)c3ccc(C)cc3)cs2)cc1 (configuration not stated) the activation was 0.98% (active).
In the case of CCCc1nc2c3ccccc3ccn2c1Cc1ccccc1C(F)(F)F, the activation is reported as 1.29% (active).
